Measured values published in PubChem BioAssay (NCATS).
Inconclusive results are not listed. Active and inactive are the calls of the source. Unless noted, the call rests on the fitted dose curve; in most records, active means well fitted curve in the direction sought with a large enough effect; inconclusive means small, poorly fitted or top-dose-only effect, or another doubt; inactive means no such curve, though single readings can be large; an effect the other way counts as inactive or inconclusive.

Columns and labels:
[1] = target: DNA polymerase III PolC-type (Bacillus subtilis (strain 168)) (UniProt P13267); test: qHTS Validation Assay for the Inhibitors of DNA Replication in Gram-Positive Bacteria (AID 485295);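 further: PicoGreen fluorescence of double-stranded DNA made on primed circular M13 template; series mostly up to about 57 µM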
Procedure, shortened: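 Reconstituted B. subtilis holoenzyme (Pol III, beta clamp, SSB, primase) was preincubated with compound at room temperature, then given single-stranded circular M13Gori plus dNTPs and NTPs. EDTA-containing PicoGreen stopped the reaction, and dsDNA product was read by fluorescence.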

[2] = target: Tumor susceptibility gene 101 protein (Homo sapiens) (UniProt Q99816); test: qHTS Validation Assay for Iinhibitors of HIV-1 Budding by Blocking the Interaction of PTAP/TSG101 (AID 485342; calls by dose curve)
Chain of Tumor susceptibility gene 101 protein (Homo sapiens) (Q99816 whole entry, looked up, the tested form may be a part): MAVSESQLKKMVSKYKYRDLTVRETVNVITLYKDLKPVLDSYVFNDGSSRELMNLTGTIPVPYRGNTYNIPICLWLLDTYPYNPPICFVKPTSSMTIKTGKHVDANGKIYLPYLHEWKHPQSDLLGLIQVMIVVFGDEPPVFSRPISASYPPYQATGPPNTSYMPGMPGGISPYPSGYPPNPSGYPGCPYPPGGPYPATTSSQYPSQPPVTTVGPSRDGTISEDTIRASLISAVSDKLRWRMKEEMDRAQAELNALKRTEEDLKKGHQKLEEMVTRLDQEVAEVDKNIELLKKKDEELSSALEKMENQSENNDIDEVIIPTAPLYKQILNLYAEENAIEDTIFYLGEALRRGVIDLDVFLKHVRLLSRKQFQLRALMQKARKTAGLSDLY
Procedure, shortened: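 Tsg101 binding domain (10 uM final) in pH 7.5 HEPES/NaCl/Tween 20/EDTA/TCEP buffer was mixed with pin-transferred compounds, then FITC-labeled PTAP peptide (50 nM final) was added; after 20 min at r.t., fluorescence polarization was read.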

[3] = qHTS Validation Assay to Find Inhibitors of Chronic Active B-Cell Receptor Signaling (AID 485345; active means well fitted curve in the direction sought with a large enough effect in the main read-out, with a control signal flat, not every such curve was filed as active; further: potency means the concentration at half of the fitted maximal effect)
Procedure, shortened: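 TMD8 ABC-DLBCL cells with dox-inducible green luciferase–IκBα fusion and red native luciferase; compounds 46 uM–3 nM, 4 h at 37C with doxycycline in 0.5% FBS IMDM. Green/red ratio normalized to basal and 10 uM MG-132.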

[4] = target: Beta-2 adrenergic receptor (Homo sapiens) (UniProt P07550); test: qHTS validation assay of beta-arrestin-biased ligands of beta2-adrenergic receptor (AID 485366)
Chain of Beta-2 adrenergic receptor (Homo sapiens) (P07550 whole entry, looked up): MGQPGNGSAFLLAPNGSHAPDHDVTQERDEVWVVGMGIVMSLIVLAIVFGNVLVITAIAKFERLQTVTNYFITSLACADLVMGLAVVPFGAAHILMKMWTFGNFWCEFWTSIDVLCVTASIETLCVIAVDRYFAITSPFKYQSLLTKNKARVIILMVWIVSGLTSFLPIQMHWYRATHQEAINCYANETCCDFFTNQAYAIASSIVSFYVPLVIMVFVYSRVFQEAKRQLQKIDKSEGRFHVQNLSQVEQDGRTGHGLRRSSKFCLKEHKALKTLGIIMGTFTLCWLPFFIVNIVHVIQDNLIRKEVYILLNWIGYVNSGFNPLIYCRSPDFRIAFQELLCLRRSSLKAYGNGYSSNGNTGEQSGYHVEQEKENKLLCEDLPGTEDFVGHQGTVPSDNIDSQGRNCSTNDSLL
Procedure, shortened: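 Agonist activity is measured as luciferase luminescence downstream of beta-arrestin recruitment to recombinant beta2-AR in Tango cells. Exposure lasts 18 hr at 37 degrees C, and curves are categorized by r2, response size and activity.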

[5] = target: ATP-dependent 6-phosphofructokinase (Trypanosoma brucei brucei) (UniProt O15648); test: qHTS Validation Assay to Find Inhibitors of T. brucei phosphofructokinase (AID 485368); settings: outcome: dose series up to 57.5 µM
Chain of ATP-dependent 6-phosphofructokinase (Trypanosoma brucei brucei) (O15648 whole entry, looked up): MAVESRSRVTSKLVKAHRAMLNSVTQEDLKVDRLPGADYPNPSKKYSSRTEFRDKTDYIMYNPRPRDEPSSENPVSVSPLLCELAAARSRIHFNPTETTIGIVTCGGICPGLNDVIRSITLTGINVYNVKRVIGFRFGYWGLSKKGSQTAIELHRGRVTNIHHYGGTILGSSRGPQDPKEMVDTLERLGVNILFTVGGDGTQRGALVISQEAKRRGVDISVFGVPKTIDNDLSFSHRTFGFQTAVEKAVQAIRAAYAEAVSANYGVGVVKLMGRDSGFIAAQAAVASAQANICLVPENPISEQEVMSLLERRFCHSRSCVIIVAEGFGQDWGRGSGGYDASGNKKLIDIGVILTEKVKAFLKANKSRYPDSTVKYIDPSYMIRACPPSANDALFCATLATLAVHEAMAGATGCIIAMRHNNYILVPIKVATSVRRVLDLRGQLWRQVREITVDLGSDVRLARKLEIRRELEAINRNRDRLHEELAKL
Procedure, shortened: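 Inhibition derived from concentration-response curves of luminescence, ranked by r2, response size and curve class; the underlying reaction used 1.25 nM PFK, 0.1 mM ATP and 0.5 mM F6P, 45 min, room temperature.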

[6] = Quantitative high throughput screen for delayed death inhibitors of the malarial parasite plastid, 96 hour incubation (AID 488745); further: nearly all actives have a fitted effect of over 70% in size; further: potency means the concentration at half of the fitted maximal effect
Procedure, shortened: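 Decreased firefly luciferase luminescence indicates inhibited growth of reporter-integrated P. falciparum after two generations (96 h, 37 C, 5% CO2). Infected erythrocytes at 0.1% parasitemia, 2% hematocrit, in Albumax-supplemented RPMI 1640.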

[7] = Quantitative high throughput screen for delayed death inhibitors of the malarial parasite plastid, 48 hour incubation (AID 488752); further: nearly all actives have a fitted effect of over 65% in size; further: potency means the concentration at half of the fitted maximal effect
Procedure, shortened: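 One-generation (48 h) growth assay: a decrease in luciferase signal from an integrated reporter in P. falciparum-infected red cells (0.1% parasitemia, 2% hematocrit) after compound exposure at 37 C indicates parasite inhibition.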

[8] = target: Thioredoxin reductase 1, cytoplasmic (Rattus norvegicus) (UniProt O89049); test: qHTS Assay for Substrates of Mammalian Selenoprotein Thioredoxin Reductase 1 (TrxR1) (AID 488772);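 further: series mostly up to about 57 µM; a drop in NADPH fluorescence below the no-compound background marks a TrxR1 substrate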
Chain of Thioredoxin reductase 1, cytoplasmic (Rattus norvegicus) (O89049 whole entry, looked up): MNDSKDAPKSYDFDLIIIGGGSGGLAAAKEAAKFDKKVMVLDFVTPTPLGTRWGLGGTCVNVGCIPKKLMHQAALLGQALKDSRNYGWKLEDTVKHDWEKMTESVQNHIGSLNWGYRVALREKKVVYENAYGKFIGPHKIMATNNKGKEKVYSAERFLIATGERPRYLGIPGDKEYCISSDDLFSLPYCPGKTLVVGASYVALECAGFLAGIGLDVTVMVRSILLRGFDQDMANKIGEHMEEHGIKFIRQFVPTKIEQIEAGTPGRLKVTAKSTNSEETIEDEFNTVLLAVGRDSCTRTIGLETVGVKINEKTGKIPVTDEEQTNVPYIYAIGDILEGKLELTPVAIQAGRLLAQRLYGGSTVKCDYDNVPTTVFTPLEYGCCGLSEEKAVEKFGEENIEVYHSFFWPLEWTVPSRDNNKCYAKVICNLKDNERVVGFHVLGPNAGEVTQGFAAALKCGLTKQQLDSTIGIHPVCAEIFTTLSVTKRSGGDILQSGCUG
Procedure, shortened: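 In this dual-purpose format, potential substrates are identified from the first fluorescence read after selenite addition, not from the 8-minute delta. Rat enzyme is preincubated with NADPH and then with compound at ~22 deg C.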

[9] = target: Thioredoxin reductase 1, cytoplasmic (Rattus norvegicus) (UniProt O89049); test: qHTS Assay for Inhibitors of Mammalian Selenoprotein Thioredoxin Reductase 1 (TrxR1) (AID 488773); settings: Potency: inhibition;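 further: drop in NADPH fluorescence over an 8 min run after selenite addition; series mostly up to about 57 µM; nearly all actives have a fitted effect of over 40% in size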
Procedure, shortened: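 Inhibition is scored from the loss of NADPH fluorescence between first and last reads of an 8-min kinetic run. Selenite (400 uM) was the substrate, added after 15 min compound preincubation at room temperature.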

[10] = target: Flap endonuclease 1 (Homo sapiens) (UniProt P39748); test: qHTS Validation Assay for the Inhibitors of Human Flap endonuclease 1 (FEN1) (AID 488816)
Chain of Flap endonuclease 1 (Homo sapiens) (P39748 whole entry, looked up): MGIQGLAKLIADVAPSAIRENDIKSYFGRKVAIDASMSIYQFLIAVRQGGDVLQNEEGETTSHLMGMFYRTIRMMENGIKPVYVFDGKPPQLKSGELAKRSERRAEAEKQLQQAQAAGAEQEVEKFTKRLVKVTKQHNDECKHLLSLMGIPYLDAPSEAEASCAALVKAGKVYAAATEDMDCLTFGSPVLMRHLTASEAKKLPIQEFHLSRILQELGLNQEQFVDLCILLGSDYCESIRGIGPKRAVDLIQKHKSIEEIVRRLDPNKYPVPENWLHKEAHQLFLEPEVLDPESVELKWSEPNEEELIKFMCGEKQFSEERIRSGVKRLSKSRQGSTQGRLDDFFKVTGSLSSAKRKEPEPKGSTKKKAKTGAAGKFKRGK
Procedure, shortened: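 Steps: add FEN1 (10 nM reagent) or buffer only; pin compounds; hold 15 min at room temperature; start with substrate, 50 nM final; read at 0 and 15 min; correct, normalize and fit a four-parameter Hill curve.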

[11] = target: M-phase phosphoprotein 8 (Homo sapiens) (UniProt Q99549); test: qHTS Validation Assay for Inhibitors for MPP8 Chromodomain Interactions with Methylated Histone Tails (AID 488949); further: nearly all actives have a fitted effect of over 55% in size; further: potency means the concentration at half of the fitted maximal effect
Chain of M-phase phosphoprotein 8 (Homo sapiens) (Q99549 whole entry, looked up): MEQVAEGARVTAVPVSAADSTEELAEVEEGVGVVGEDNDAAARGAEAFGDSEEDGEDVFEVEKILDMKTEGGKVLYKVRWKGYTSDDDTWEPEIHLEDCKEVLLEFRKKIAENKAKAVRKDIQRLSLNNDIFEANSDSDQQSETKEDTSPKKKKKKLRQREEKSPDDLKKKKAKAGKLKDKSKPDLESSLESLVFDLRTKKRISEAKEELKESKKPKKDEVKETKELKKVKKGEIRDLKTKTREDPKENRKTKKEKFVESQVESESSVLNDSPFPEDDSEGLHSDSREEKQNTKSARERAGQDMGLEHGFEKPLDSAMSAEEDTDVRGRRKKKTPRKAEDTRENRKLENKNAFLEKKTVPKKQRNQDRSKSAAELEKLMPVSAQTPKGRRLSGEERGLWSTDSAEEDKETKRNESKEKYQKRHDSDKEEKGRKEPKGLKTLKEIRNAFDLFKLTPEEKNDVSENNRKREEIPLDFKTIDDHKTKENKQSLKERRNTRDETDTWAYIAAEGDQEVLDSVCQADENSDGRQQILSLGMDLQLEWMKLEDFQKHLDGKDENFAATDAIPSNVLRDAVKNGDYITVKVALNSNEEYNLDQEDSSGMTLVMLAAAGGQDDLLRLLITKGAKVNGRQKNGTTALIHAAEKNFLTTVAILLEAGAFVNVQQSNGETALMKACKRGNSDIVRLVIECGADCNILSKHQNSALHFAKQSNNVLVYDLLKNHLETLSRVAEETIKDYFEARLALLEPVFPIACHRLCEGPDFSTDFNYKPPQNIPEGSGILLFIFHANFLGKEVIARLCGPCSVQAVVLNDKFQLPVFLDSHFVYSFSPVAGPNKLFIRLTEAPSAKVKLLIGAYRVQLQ
Procedure, shortened: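 MPP8 (50 nM) was preincubated with biotinylated H3(1-18)K9me3 peptide (50 nM) in PBS pH 7.4, 0.01% Tween-20 for 30 min at room temperature, then with compounds for 30 min; binding was detected by AlphaScreen.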

[12] = target: Chromobox protein homolog 1 (Homo sapiens) (UniProt P83916); test: qHTS Validation Assay for Inhibitors of HP1-beta Chromodomain Interactions with Methylated Histone Tails (AID 488953); further: nearly all actives have a fitted effect of over 50% in size; further: potency means the concentration at half of the fitted maximal effect
Chain of Chromobox protein homolog 1 (Homo sapiens) (P83916 whole entry, looked up): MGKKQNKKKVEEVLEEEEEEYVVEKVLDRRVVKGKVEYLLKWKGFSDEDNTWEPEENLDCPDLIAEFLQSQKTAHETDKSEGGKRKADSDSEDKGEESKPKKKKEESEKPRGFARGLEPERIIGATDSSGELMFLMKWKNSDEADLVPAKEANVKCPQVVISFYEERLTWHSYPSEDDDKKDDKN
Procedure, shortened: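 AlphaScreen proximity signal from streptavidin donor and nickel chelate acceptor beads (final 10 ug/mL) after 30 min dark incubation. Compounds had 30 min at room temperature with preformed complex of 50 nM HP1-beta and 50 nM b-H3(1-18)K9me3 in PBS pH 7.4 with 0.01% Tween-20.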

[13] = target: Transient receptor potential cation channel subfamily V member 1 (Homo sapiens) (UniProt Q8NER1); test: HTS Assay for Compounds that Act as Enhancers of the Vanilloid Receptor 1 (AID 488979)
Procedure, shortened: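 TRPV1-expressing cells loaded with Fluo-8 calcium dye; compounds added and calcium influx read kinetically for 3 min (agonist phase), then capsaicin at EC20 added and read 2 min more for enhancement. Fluorescence ex 480/em 520 nm.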

[14] = target: D(1A) dopamine receptor (Homo sapiens) (UniProt P21728); test: HTS Assay for Allosteric Agonists of the Human D1 Dopamine Receptor: Primary Screen for Agonists (AID 488981)
Chain of D(1A) dopamine receptor (Homo sapiens) (P21728 whole entry, looked up): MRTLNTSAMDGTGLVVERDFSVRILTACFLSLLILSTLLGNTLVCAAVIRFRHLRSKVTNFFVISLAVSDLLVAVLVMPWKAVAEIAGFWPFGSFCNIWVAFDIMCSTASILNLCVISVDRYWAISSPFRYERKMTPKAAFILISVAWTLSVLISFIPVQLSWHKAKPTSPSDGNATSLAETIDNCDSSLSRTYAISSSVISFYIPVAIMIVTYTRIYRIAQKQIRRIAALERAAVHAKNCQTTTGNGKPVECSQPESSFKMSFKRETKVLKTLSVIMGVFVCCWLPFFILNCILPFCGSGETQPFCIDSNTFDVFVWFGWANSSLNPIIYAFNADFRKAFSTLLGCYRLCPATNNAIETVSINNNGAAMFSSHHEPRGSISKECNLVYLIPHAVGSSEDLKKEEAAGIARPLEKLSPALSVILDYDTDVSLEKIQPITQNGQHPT
Procedure, shortened: (§1)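 Tetracycline-induced HEK293 T-REx cells force-coupled to calcium signalling were incubated overnight at 30 C and dye-loaded at room temperature. Calcium flux over 180 s after compound addition flagged agonists; a further 180 s read after EC20 dopamine flagged potentiators.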

[15] = target: D(1A) dopamine receptor (Homo sapiens) (UniProt P21728); test: HTS Assay for Allosteric Agonists of the Human D1 Dopamine Receptor: Primary Screen for Potentiators (AID 488982)
Procedure, shortened: as §1

[16] = target: D(1A) dopamine receptor (Homo sapiens) (UniProt P21728); test: HTS Assay for Allosteric Agonists of the Human D1 Dopamine Receptor: Primary Screen for Antagonists (AID 488983);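 further: calcium flux response to an EC80 dopamine challenge measured with no-wash dye; nearly all actives have a fitted effect of over 65% in size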
Procedure, shortened: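 Calcium-flux read-out in inducible HEK293 T-REx cells expressing D1, dye-loaded 30–90 min at room temperature. Kinetic reads: 180 s after compound (agonist phase), then 180 s after an EC80 dopamine challenge.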

[17] = Validation screen for small molecules that induce genotoxicity in human embryonic kidney (HEK293T) cells expressing luciferase-tagged ELG1 (AID 493106)
Procedure, shortened: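 ELG1-luciferase reporter readout (ONE-Glo, 30 min, room temperature) after 16 hr compound treatment at 37 °C of HEK293T cells at 2,000 per well. Rising luminescence flags genotoxic stress.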

[18] = target: Methanococcus maripaludis chaperonin (MmCpn) (UniProt Q6LX38); test: High-Throughput Screening for Modulators of Cytosolic Chaperonin Activity: MmCpn Primary Screen (AID 488978);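 further: 50 nM MmCpn enzyme hydrolysing 30 µM ATP at 37 °C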
Chain of Methanococcus maripaludis chaperonin (MmCpn) (Q6LX38 1-543): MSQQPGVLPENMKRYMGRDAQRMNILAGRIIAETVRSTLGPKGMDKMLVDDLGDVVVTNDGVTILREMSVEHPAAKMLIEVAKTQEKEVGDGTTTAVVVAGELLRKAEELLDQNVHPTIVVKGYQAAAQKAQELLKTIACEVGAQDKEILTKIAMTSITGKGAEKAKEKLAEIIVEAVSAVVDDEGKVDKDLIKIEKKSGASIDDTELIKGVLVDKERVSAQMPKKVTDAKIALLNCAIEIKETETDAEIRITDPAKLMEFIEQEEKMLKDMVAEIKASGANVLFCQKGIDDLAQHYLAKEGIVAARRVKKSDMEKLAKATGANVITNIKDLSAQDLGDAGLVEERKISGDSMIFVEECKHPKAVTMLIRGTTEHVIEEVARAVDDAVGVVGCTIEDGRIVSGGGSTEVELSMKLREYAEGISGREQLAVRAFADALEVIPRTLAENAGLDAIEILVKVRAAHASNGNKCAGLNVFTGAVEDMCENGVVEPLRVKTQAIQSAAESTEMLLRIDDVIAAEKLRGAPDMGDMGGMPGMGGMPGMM
Procedure, shortened: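 MmCpn (50 nM final) was preincubated with compound 5 min at RT, then 30 uM ATP (final) was added and the reaction ran 10 min at 37C. ADP produced was detected by Transcreener HTRF (ex 320 nm; em 590/665 nm).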

[19] = target: Thyrotropin receptor (Homo sapiens) (UniProt P16473); test: qHTS Assay for Antagonists of the Thyroid Stimulating Hormone Receptor (AID 488980); further: series mostly up to about 58 µM
Chain of Thyrotropin receptor (Homo sapiens) (P16473 whole entry, looked up): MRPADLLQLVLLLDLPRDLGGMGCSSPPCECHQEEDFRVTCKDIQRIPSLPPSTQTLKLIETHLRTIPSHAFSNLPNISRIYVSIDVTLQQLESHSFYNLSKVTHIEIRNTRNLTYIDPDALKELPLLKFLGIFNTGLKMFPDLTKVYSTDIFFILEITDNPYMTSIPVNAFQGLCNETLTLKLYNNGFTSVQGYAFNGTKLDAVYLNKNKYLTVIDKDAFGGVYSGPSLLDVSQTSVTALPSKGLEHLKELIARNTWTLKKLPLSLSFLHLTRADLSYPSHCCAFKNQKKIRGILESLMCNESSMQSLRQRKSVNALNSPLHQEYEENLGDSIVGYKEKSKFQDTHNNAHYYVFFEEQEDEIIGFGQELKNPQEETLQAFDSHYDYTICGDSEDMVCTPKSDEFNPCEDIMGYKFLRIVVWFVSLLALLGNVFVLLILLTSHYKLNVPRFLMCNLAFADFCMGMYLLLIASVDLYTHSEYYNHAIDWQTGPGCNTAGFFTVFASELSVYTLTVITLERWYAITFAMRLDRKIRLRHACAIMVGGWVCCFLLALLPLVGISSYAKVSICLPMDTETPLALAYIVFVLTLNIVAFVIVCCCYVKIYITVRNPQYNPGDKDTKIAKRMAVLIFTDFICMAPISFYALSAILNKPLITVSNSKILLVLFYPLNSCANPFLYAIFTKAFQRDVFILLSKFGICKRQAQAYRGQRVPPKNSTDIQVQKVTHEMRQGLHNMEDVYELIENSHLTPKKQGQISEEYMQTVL
Procedure, shortened: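 HEK293 cells transfected with human TSHR, suspended in HEPES-buffered HBSS with 70 uM RO 20-1724, were treated with compounds plus TSH at EC80 (4 nM final). cAMP was measured by competitive HTRF (cryptate anti-cAMP antibody, cAMP-d2 acceptor).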

[20] = target: ATP-dependent 6-phosphofructokinase (Trypanosoma brucei brucei) (UniProt O15648); test: qHTS Assay to Find Inhibitors of T. brucei phosphofructokinase: hit validation (AID 492961);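 further: luminescence reports ADP formed as PFK phosphorylates fructose-6-phosphate with ATP; series mostly up to about 51 µM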
Procedure, shortened: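 PFK 1.25 nM, F6P 0.5 mM, ATP 0.1 mM, MgCl2 5 mM, 0.1 M TEA pH 8.0, Tween20 0.01%, BSA 0.1%; 45 min RT. ADP-Glo two-step detection, luminescence. qHTS titration; curve fitting with curve-class categorization.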

Measured: Potency

NC(=O)N1c2ccccc2C=Cc2ccccc21
not listed: [18] | [19] | [20]
inactive: all other assays above

N[C@@H](COP(=O)(O)O)C(=O)O
not listed: [20]
inactive: all other assays above

CN(C)CCN(Cc1cccs1)c1ccccn1
not listed: [9] | [13] | [17]
inactive: all other assays above

CCn1cc(C(=O)O)c(=O)c2cc3c(cc21)OCO3
not listed: [5] | [7] | [8] | [9] | [12] | [18] | [20]
inactive: all other assays above

CN1C[C@H](C(=O)N[C@]2(C)O[C@@]3(O)[C@@H]4CCCN4C(=O)[C@H](Cc4ccccc4)N3C2=O)C[C@@H]2c3cccc4[nH]cc(c34)C[C@H]21
inactive: [1] | [2] | [3] | [4] | [5] | [10] | [14] | [17]

CN(C)CCOC(=O)COc1ccc(Cl)cc1
not listed: [5] | [6] | [7]
inactive: all other assays above

CC(=O)OCC1=C(C(=O)O)N2C(=O)[C@@H](NC(=O)Cc3cccs3)[C@H]2SC1
not listed: [5] | [9] | [10] | [17]
inactive: all other assays above

CCCCCCCC/C=C\CCCCCCCC(=O)NCc1ccc(O)c(OC)c1
not listed: [6] | [7] | [8] | [13] | [15] | [17] | [19]
inactive: all other assays above

CN(C)CC/C=C1\c2ccccc2COc2ccccc21
not listed: [5] | [9] | [13] | [16] | [18] | [20]
inactive: all other assays above

Cc1cccc(C)c1NC(=O)C(C)N (stereo not drawn)
not listed: [5] | [6] | [7] | [9] | [13] | [19] | [20]
inactive: all other assays above

CC1=C(C)C(=O)C(CCCCC#CCCCC#CCO)=C(C)C1=O
active: [3] 16.4 µM | [6] 10.4 µM | [7] 8.28 µM | [11] 31.6 µM | [12] 31.6 µM
not listed: [5] | [9] | [20]
inactive: all other assays above

c1cnc(N2CCN(Cc3ccc4c(c3)OCO4)CC2)nc1
not listed: [5] | [10] | [18] | [20]
inactive: all other assays above

NS(=O)(=O)c1cc2c(cc1Cl)NC(C1CC3C=CC1C3)NS2(=O)=O (stereo not drawn)
not listed: [5] | [6] | [15] | [17] | [18] | [19] | [20]
inactive: all other assays above

CCN(CC)CCNC(=O)c1cc(S(C)(=O)=O)ccc1OC
not listed: [5]
inactive: all other assays above

C(=C\c1ccccc1)/CN1CCN(C(c2ccccc2)c2ccccc2)CC1
not listed: [5] | [9] | [12] | [17] | [18] | [20]
inactive: all other assays above

CCN(CC)CCOCCOC(=O)C1(c2ccccc2)CCCC1
not listed: [5] | [6]
inactive: all other assays above

Fc1ccc(C(c2ccc(F)cc2)N2CCN(C/C=C/c3ccccc3)CC2)cc1
active: [6] 10.4 µM
not listed: [5] | [7] | [12] | [17] | [20]
inactive: all other assays above

O=C(CCCN1CCC(O)(c2cccc(C(F)(F)F)c2)CC1)c1ccc(F)cc1
active: [6] 9.28 µM | [7] 13.1 µM
not listed: [5] | [10] | [14] | [16] | [17] | [20]
inactive: all other assays above
